Screening results deposited in PubChem BioAssay by Fisher Drug Discovery Resource Center.
This excerpt belongs to a sample that is enriched for hits.
mcGAS MS inh – inhibitors of Mus musculus cyclic GMP-AMP synthase, initial high-throughput assay, cell-free, RapidFire MS; Q8C6L5; recombinant mouse cGAS, cGAMP by RapidFire MS; inhibition, % at 12.5 µM; 130,000 tested, 0.18% active; AID 1259397, 2018;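 active means inhibition of cGAS enzyme activity at or above 60%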;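 further: enzyme stimulated by 45 bp dsDNA with ATP and GTP substrates; cGAMP share of summed cGAMP plus half ATP and half GTP signals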
Target sequence (Q8C6L5 whole entry, looked up): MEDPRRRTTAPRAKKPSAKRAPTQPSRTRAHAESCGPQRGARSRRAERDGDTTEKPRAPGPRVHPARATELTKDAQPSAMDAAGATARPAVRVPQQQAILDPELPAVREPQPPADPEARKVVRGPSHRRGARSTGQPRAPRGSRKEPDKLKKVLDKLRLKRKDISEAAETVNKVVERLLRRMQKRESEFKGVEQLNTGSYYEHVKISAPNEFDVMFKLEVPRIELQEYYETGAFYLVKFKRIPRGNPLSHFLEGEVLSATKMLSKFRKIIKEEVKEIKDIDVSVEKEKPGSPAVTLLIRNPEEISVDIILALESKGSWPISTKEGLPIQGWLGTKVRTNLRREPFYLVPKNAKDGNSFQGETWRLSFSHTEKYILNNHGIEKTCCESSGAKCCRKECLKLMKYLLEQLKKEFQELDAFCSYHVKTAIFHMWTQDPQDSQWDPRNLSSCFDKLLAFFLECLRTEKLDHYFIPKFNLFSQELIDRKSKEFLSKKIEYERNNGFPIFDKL
Active calls of the source: *; ! = a repeat was not active.

SMILES	mcGAS MS inh
Nc1ncnc(Sc2nnnn2-c2ccccc2)c1[N+](=O)[O-]	-1
CCOc1cc(CN2CCCn3cccc3C2c2ccc(C)c(C)c2)ccc1O (stereo not drawn)	-5
Cn1ccnc1CN(Cc1cccc(C(=O)Nc2ccccc2)c1)C1CC1	-14
OCCc1ccccc1-n1ccnc1-c1cccc(F)c1F	-3
COc1ccc(C2c3cccn3CCCN2Cc2cccc(Cl)c2)cc1O (stereo not drawn)	-4
COc1ccc(C=Cc2sc3ccccc3[n+]2CCCS(=O)(=O)O)cc1OCc1ccccc1	-2
O=C(NCc1ccco1)N1CCCC(c2n[nH]c(=O)n2-c2ccccc2)C1 (stereo not drawn)	-30
O=C(NCC(=O)N1CCC(Cc2ccccc2)CC1)Nc1cn[nH]c1	0
O=C(Nc1nncs1)c1cn(-c2ccccc2Br)nn1	71*
CCN(C(=O)c1ccc2oc(C)cc2c1)C1CCOC(C)(C)C1 (stereo not drawn)	-12
O[C@@H]1CN(c2ncnc3ccsc23)CC[C@H]1N1CCOCC1	8
Cc1ccc(N2C(=O)C(=O)N(c3ccc(C)cc3)C2=S)cc1	-17
NC(=O)n1c(O)c(C(=O)c2cccs2)c2cc(Cl)ccc21	70*
Cc1cc2nc3c(=O)[nH]c(=O)nc-3n(C)c2cc1C=O	91*
COc1cccc(NC(=O)COc2ccc(F)cc2Cl)c1	-17
CCCCC(C)n1[nH]c(=O)cc1N (stereo not drawn)	63*
Cc1c(C)n2c3c(=O)n(CC(=O)c4ccccc4)c(=O)n(C)c3nc2n1Cc1ccco1	-3
COCCNc1ncc2c(n1)c(=O)c(C#N)c1[nH]c3ccc(Br)cc3c(=O)n12	25
O=C(CN1CCOc2ccccc2C1)NCCS(=O)(=O)N1CCCC1	71*
O=C1/C(=C/c2cccnc2)COc2c(F)cccc21	73*
CC(C)c1cc(C2CCN(C(=O)C3=NN(C)C(=O)CC3)CC2)[nH]n1	78*
c1ccc(-c2noc(CN3CCN(C4CCc5ccccc5C4)CC3)n2)nc1 (stereo not drawn)	-12
COc1ccc(C(=O)NCC2CCCCC2)cc1F	-6
CN(C)c1ncc(CN2CCOC(CCc3ccccc3)C2)s1 (stereo not drawn)	-4
Oc1ccc2ccccc2c1N=Nc1c(O)ccc2ccccc12	-12
SMILES	mcGAS MS inh
CCCCCCn1c(N2CCN(Cc3ccc(Cl)cc3)CC2)nc2c1c(=O)[nH]c(=O)n2C	-1
CCOc1cc(/C=c2\sc3nc4cc(Br)cnc4n3c2=O)ccc1O	-21
CC(C)c1cc(-c2nnc3sc(-c4cccnc4)nn23)n[nH]1	-5
Cc1noc(C(C)S(=O)(=O)Cc2noc(C(C)(C)C)n2)n1 (stereo not drawn)	-8
CC(=O)c1c(C)[nH]c(C(=O)Cn2cc(Br)ccc2=O)c1C	23
Cc1nc2c3ccccc3ncn2n1	-2
COc1cc(C)c(S(=O)(=O)N2CCCC2c2ccncc2)c(C)c1 (stereo not drawn)	-10
O=C(c1cccs1)N1CCC(c2nc3cc(Cl)ccc3s2)CC1	-9
CCn1nc(C)c(CNC(C)Cn2nc(C)cc2C)c1C (stereo not drawn)	-7
CSC1(CNC(=O)N2CCCC2c2cccs2)CCOCC1 (stereo not drawn)	14
FC(F)Oc1ccc(NC(=S)Nc2cc(Cl)c(Cl)cc2Cl)cc1	30
CN1C[N+]([O-])=C(c2ccccc2)C1(C)C	-9
CC1=C(C(=O)OCC2CCCO2)C(c2ccccc2OCc2ccccc2)NC(=O)N1 (stereo not drawn)	-9
O=S(=O)(c1ccccc1NC(C1CC1)C1CC1)C(F)(F)F	-19
CC1CCCC(C)N1C(=N)N (stereo not drawn)	-4
N#Cc1cccc(NN=C2CCN(c3ccc(F)cc3)CC2)c1	89*
COC(=O)c1cccc(-c2nccn2C2CCCC2)n1	-15
CN(Cc1ccc(C(C)(C)C)cc1)C(=O)c1ccc(C(N)=O)cc1	-4
COc1ccccc1-c1ccc(C(=O)N2CCN(C)C(C)C2)cc1 (stereo not drawn)	-8
COC(=O)Oc1cc2oc(=O)sc2cc1Br	2
O=c1c(N=Nc2cccc([N+](=O)[O-])c2)c(-c2ccccc2)[nH]n1-c1ccccc1	-6
CC(C)(C)OC(=O)Nc1ccsc1Br	66*!
O=C(Nc1ccc2scnc2c1)C1CC(=O)N(CC2CC2)C1 (stereo not drawn)	-13
CCN(CC1CCOC1)C(=O)/C=C/c1ccc(C#N)cc1 (stereo not drawn)	8
O=C1NC(=S)N/C1=C\c1cc2c(cc1Br)OCO2	-3
SMILES	mcGAS MS inh
COc1ccc(C(=O)Cn2cnc3c(nnn3C)c2=O)cc1	-3
O=C(NCCN1CCCCC1)c1cc(N2CCCN3CCC[C@H]3C2)ccn1	78*
COc1ccc(CNCc2ccccc2Cn2cccn2)c(Cl)c1	83*
Cc1cc2c(cc1Br)NCC(C)O2 (stereo not drawn)	-8
Cc1cc(C(=O)NNC(=O)CCNC(=O)c2ccco2)c(C)o1	-7
Fc1ccc(Nc2nc(N3CCOCC3)c3[nH]cnc3n2)cc1	-4
Cc1coc(-c2ccc(C)c(NC(=O)c3cccc(NS(C)(=O)=O)c3)c2)n1	-9
COc1cc(-c2ccc(NN=C3C=Cc4c(S(=O)(=O)O)cc(S(=O)(=O)O)c(N)c4C3=O)c(OC)c2)ccc1NN=C1C=Cc2c(S(=O)(=O)O)cc(S(=O)(=O)O)c(N)c2C1=O	98*
O=C(Nc1nncs1)c1cnn(Cc2ccccc2Cl)c1	25
O=c1oc2ccc(O)cc2c2c1NCCC2	-26
O=C(CSCc1ccccc1)c1ccccc1Br	0
COc1cc(C)c2c(c1C=O)Oc1c(c(C)c(O)c3c1C(O)OC3=O)OC2=O (stereo not drawn)	34
CCOC(=O)CCC(=O)O[C@H]1[C@H](O[C@@H]2[C@@H](C)[C@H](O[C@H]3C[C@@](C)(OC)[C@@H](O)[C@H](C)O3)[C@@H](C)C(=O)O[C@H](CC)[C@@](C)(O)[C@H](O)[C@@H](C)C(=O)[C@H](C)C[C@@]2(C)O)O[C@H](C)C[C@@H]1N(C)C	-7
Cc1ccc(NC(=O)CSc2nnc(N3CCOCC3)n2C2CC2)cc1	-3
CSc1ccc(CN(C(=O)[C@@H](N)Cc2c[nH]c3ccccc23)C2CC2)cc1	-10
NC(Cc1ccc(C(F)(F)F)cc1)c1csc(Nc2ccccn2)n1 (stereo not drawn)	-15
O=C(C1CCC1)N1CCCC(N2CCN(c3ccccc3F)CC2)C1 (stereo not drawn)	-8
CC1(Cc2ccc3c(c2)OCO3)C(=O)Nc2ccc(S(=O)(=O)NC3CCCCC3)cc21 (stereo not drawn)	-6
C=C(C)Cn1c(SCc2ccccc2)nc2c1c(=O)n(C)c(=O)n2C	0
Nc1c(C=C2C=CC(=O)C=C2)c(=O)nc2sc(-c3ccccc3Cl)nn12	50
COc1cc(C=C2SC(=S)NC2=O)cc(OC)c1OC	21
CC1=C(c2ccccc2)[N+](=O)C2(CCCC2)N1[O-]	64*
Nc1nc(SCc2csc(-c3ccc(Cl)cc3)n2)n[nH]1	-4
N#Cc1cc(I)c(O)c([N+](=O)[O-])c1	95*
CCC(=O)O[C@H]1[C@H](O[C@@H]2[C@@H](C)[C@H](O[C@H]3C[C@@](C)(OC)[C@@H](O)[C@H](C)O3)[C@@H](C)C(=O)O[C@H](CC)[C@@](C)(O)[C@H](O)[C@@H](C)C(=O)[C@H](C)C[C@@]2(C)O)O[C@H](C)C[C@@H]1N(C)C	0
SMILES	mcGAS MS inh
CCOC(=O)c1c(C)oc(N)c1C(=O)OCC	-2
Cc1nnc(NC(=O)[C@H]2CCCCN2C(=O)OC(C)(C)C)s1	-8
CCc1ccc(-c2nc(-c3c(N)n(C)c(=O)n(C)c3=O)cs2)cc1	9
COCCN1CCC(c2nc3c([nH]2)CC(c2ccc(F)cc2)CNC3=O)CC1 (stereo not drawn)	-25
Cc1cc(O)c(C=O)c2c1C(=O)Oc1c(C)c(O)c3c(c1O2)C(O)OC3=O (stereo not drawn)	85*
COc1cccc2c1C(=O)c1c(O)c3c(c(O)c1C2=O)C[C@@](O)(C(C)=O)C[C@@H]3O[C@H]1C[C@H](N)[C@H](O)[C@H](C)O1	91*!
